# Laboratory results as given in PubChem BioAssay (NCI).
# Compounds without any hit were thinned out: in the full panel of roughly 83,000, 20% have a hit.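 Growth was measured after 48 h exposure to one concentration of compound in 96-well plates. Values under 10 count as active.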 Activity calls are given as the source filed them.
# System: MCF7 breast
# Experiment: NCI-60 one-dose screen, 48 h (100 = growth as untreated, 0 = no growth, -100 = all killed)
# Conditions: 10 µM unless noted
# Description: Growth inhibition of the MCF7 human tumor cell line is measured as a screen for anti-cancer activity. Cells are grown in 96 well plates and exposed to the test compound for 48 hours. Compounds are tested at a single concentration, which is 10^-5 M for most compounds. The reported endpoint is percent growth (GI% or GIPRCNT), where numbers from 0 - 100% represent growth inhibition, and numbers from -100% - 0 represent cell death. For example, a value of 40 represents 60% growth inhibition. A value of 0 means no net growth occurred over the course of the experiment. A value of -40 indicates 40% of cells at the beginning of the experiment died by the end of the experiment. A value of -100 means all cells are dead at the end of the experiment.
# NCI-60 Human Tumor Cell Lines Screen was performed using the standard one-dose NCI protocol, which is described in more detail at https://dtp.cancer.gov/discovery_development/nci-60/default.htm.
# Compounds with GIPRCNT values below 10 were considered active. Activity score was based on GIPRCNT using the following formula: […]
# Score is 0 for GIPRCNT values of 100 or above, 50 for GIPRCNT values of 0, and 100 for GIPRCNT values of -100.
row,SMILES,growth
1,CCCCC[C@H]1C/C=C2/C(=O)C=C[C@@H]2C/C=C\CCCC(=O)O1,0.464% (active)
2,CN1C(=O)C2(SCC(C(=O)NCc3ccccc3)N2C(=O)C2CCCCC2)c2ccccc21 (stereo not given),94.8% (inactive)
3,O=C1c2cc3c(cc2-c2c1c1cc(F)c(F)cc1c(=O)n2CCCn1ccnc1)OCO3,-1.22% (active)
4,COc1ccc(-n2nc(C)c3c(Nc4ccc(NC(=O)Nc5c(Cl)cccc5Cl)cc4)ncnc32)cc1,58.5% (inactive)
5,O=C(COc1ccc(/C=C2\CSc3ccccc3C2=O)cc1)Nc1nccs1,6.72% (active)
6,OC(c1cc2cc(Cl)c(Cl)cc2c2cc(C(F)(F)F)ccc12)C1CCCCN1 (stereo not given),-87.3% (active)
7,Cc1c(/C=C/[N+](=O)[O-])ccc2c1[nH]c1ccccc12,-11.9% (active)
8,COc1ccc(C(=O)COc2ccc(/C=C3\COc4ccc(OC)cc4C3=O)cc2)cc1,34.2% (inactive)
9,CC1=NN(c2nc(-c3ccc(Cl)cc3)c(C#N)c(N3CCOCC3)n2)C(=O)C1,94.4% (inactive)
10,COc1cccc(-c2nc(SCC(=O)Nc3ccc(C(=O)/C=C/c4ccc(OC)c(OC)c4)cc3)[nH]c(=O)c2C#N)c1,82.4% (inactive)
11,CC1=C[C@H]2c3c(c(O)c(O)c4oc5cc(O)ccc5c(=O)c34)[C@H](c3cc(O)c(O)c4oc5cc(O)ccc5c(=O)c34)[C@H]2C(C)(C)C1,15.4% (inactive)
12,OC(COc1cccc2ccccc12)CN1CCN(c2ccccc2Cl)CC1 (stereo not given),105% (inactive)
13,Cc1ccccc1COc1ccc(-c2onc(C)c2-c2ccc(Cl)cc2)cc1,31.7% (inactive)
14,COc1ccc(NC2=C(Sc3nc(C)cc(C)n3)C(=O)N(Cc3ccccc3)C2=O)cc1Cl,48.4% [30 µM] (inactive)
15,COC(=O)c1ccc(Cn2cnc3c(N)ncnc32)cc1,98.3% (inactive)
16,CC1=CC(=NN=c2cc(C)n([O-])c(C)c2)C=C(C)[N+]1=O,19.3% (inactive)
17,C=C(C)C1CC(O)C2(C)CCCC3C2C1CC(C)C3(C)CC/C(C)=C/C(O)C1CCC(=O)c2c(OC)cc(OC)cc21 (stereo not given),30.1% (inactive)
18,COc1ccc(C(=O)COc2cccc(/C=C3\CSc4ccccc4C3=O)c2)cc1,-79.8% (active)
19,CN(C)[C@@H]1C(=O)C(C(=O)NCc2nc3[nH]cnc(=S)c3[nH]2)=C(O)[C@@]2(O)C(=O)C3=C(O)c4c(O)cccc4[C@@](C)(O)[C@H]3C[C@@H]12,16.6% (inactive)
20,COc1cc(-c2nn(-c3ccc(Br)cc3)cc2C(=O)O)ccc1O,81.5% (inactive)

row,SMILES,growth
1,COc1ccc(SC2c3cc(OC)c(OC)cc3Oc3nc(N)c(C#N)c(N)c32)cc1 (stereo not given),-58.9% (active)
2,CC(=O)c1cc(C(=O)c2ccc3c(c2)Sc2ccccc2N3)n2ccccc12,24.7% (inactive)
3,NC(=NC1C2CC3CC(C2)CC1C3)Nc1ccc(I)cc1 (stereo not given),9.29% (active)
4,COc1cc(-c2nc3cc(Cl)c(Cl)cc3[nH]2)ccc1OCC(=O)N=Nc1c(O)[nH]c2ccccc12,-76.1% (active)
5,COc1ccc(C(=S)N2CCN(c3cccc(Cl)c3)CC2)cc1,111% (inactive)
6,CCCCn1c(-c2ccc(C(=O)O/N=C(\N)c3ccc4c(c3)OCO4)cc2)nc(-c2ccccc2)c1-c1ccccc1,48.1% (inactive)
7,N#Cc1cnn(-c2nc3c(Cl)cccc3s2)c1N,68.1% (inactive)
8,Cn1ncc2c(=O)nc3c(-c4ccccc4)n[nH]n3c21,92.8% (inactive)
9,CCOC(=O)c1csc(NC(=O)COc2cccc(/C=C3\CSc4ccccc4C3=O)c2)n1,2.02% (active)
10,Cn1ccnc1C(=O)/C=C/c1ccc(CC(=O)Nc2ccccc2)cc1,12% (inactive)
11,FC(F)(F)c1ccc(-c2cn3nc(-c4c[nH]c5ccc(Br)cc45)sc3n2)cc1,74.9% (inactive)
12,O=C(CCl)Oc1ccc(-c2ccccc2)c(Br)c1,103% (inactive)
13,NC(=NCCCOc1ccc(Cl)cc1)Nc1ccc(Cl)cc1,10.1% (inactive)
14,COc1ccc(S(=O)(=O)N2CCN(C)CC2)cc1NC(=O)c1[nH]c(C)c2c1CCCCC2=O,30% (inactive)
15,COc1nc2c(c(=O)n1C)CN(Cc1ccccc1)C=N2,101% (inactive)
16,COc1ccc(-n2nc(C)c3c(Oc4ccc(NC(=O)Nc5c(Cl)cccc5Cl)cc4)ncnc32)cc1,96.4% (inactive)
17,Oc1cccc2ccc(N/N=C/c3cc(CN4CCOCC4)c(O)c4ncccc34)nc12,18.6% (inactive)
18,COc1ccc2c(c1)c(-c1nonc1-c1cn(C)c3ccccc13)cn2C,24% (inactive)
19,CNC(=O)c1cc(Oc2ccc(NC(=O)Nc3ccc(Cl)c(SC)c3)c(F)c2)ccn1,30% (inactive)
20,CCCOc1cc2ccccc2cc1C(=O)Nc1nc(N)c2c(ccc3nccc32)[nH]1,-52.3% (active)
